# Laboratory results reported in PubChem BioAssay (NCATS).
# Values joined by “and” are separate entries in the source; they are usually repeats but may differ in a detail not shown here. Equal values may be shown once. Results filed as inconclusive are left out. Active and inactive are the calls of the source. Unless noted, the call rests on the fitted dose curve; in most records, active means well fitted curve in the direction sought with a large enough effect; inconclusive means small, poorly fitted or top-dose-only effect, or another doubt; inactive means no such curve, though single readings can be large; an effect the other way counts as inactive or inconclusive.
# Tests used:
# [1] = P-glycoprotein substrates identified in KB-8-5-11 adenocarcinoma cell line, qHTS therapeutic library screen (AID 1346987); further: nearly all actives have a fitted effect of over 65% in size; further: potency means the concentration at half of the fitted maximal effect
# How it was run: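 Compounds are pinned in dose-response onto KB-8-5-11 cells (500 cells/well, colchicine-free medium) and left 72 h at 37 degree C. CellTiter-Glo luminescence then yields AC50 values.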
# [2] = Primary qHTS for inhibitors of nuclear receptor binding SET domain protein 2 (NSD2) in an isogenic RCH-ACV NSD2 p.E1099K mutant (9B) (AID 1645876); further: nearly all actives have a fitted effect of over 70% in size; further: potency means the concentration at half of the fitted maximal effect
# [3] = Primary qHTS for inhibitors of nuclear receptor binding SET domain protein 2 (NSD2) in an RCH-ACV wild type WT cells (2C) (AID 1645877); further: nearly all actives have a fitted effect of over 70% in size; further: potency means the concentration at half of the fitted maximal effect
# [4] = molecular target: Glutathione peroxidase 1 (Homo sapiens) (UniProt P07203); experiment: Primary qHTS Assay for Inhibitors of Recombinant Selenoprotein Glutathione Peroxidase 1 (GPX1) (AID 1845191); further: nearly all actives have a fitted effect of over 65% in size
# How it was run: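 NADPH consumption tracked by fluorescence at 340/450 nm between t=0 and t=15 min, room temperature. Final mix: 10 nM GPX1, 100 nM glutathione reductase, 1 mM GSH, 0.5 mM NADPH, 0.5 mM cumene hydroperoxide, 0.01% BSA; 30 min compound–enzyme preincubation.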
# [5] = molecular target: Phospholipid hydroperoxide glutathione peroxidase GPX4 (Homo sapiens) (UniProt P36969); experiment: Primary qHTS Assay for Inhibitors of Recombinant Selenoprotein Glutathione Peroxidase 4 (GPX4) (AID 1845192); details: outcome: dose series up to 50 µM unless noted; further: nearly all actives have a fitted effect of over 65% in size; on activity change, negative = inhibition: on the % scale 0 is the no-effect control and ±100 the full control effect
# How it was run: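 NADPH consumption followed by fluorescence at 340/450 nm, t=0 and after 15 min at room temperature. Reaction started with cumene hydroperoxide (0.5 mM final) after 30 min compound–GPX4 preincubation; final 200 nM GPX4, 100 nM GR, 1 mM GSH, 0.5 mM NADPH.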
# [6] = qHTS drug screen for cell cycle checkpoint inhibitors in PARPi-resistant BRCA-mutant ovarian cancer cell lines. (AID 1963452; calls by dose curve; further: potency means the concentration at half of the fitted maximal effect); details: PEO1/OlaR viability, CellTiter-Glo luminescence, 96 h; for Z-AUC: stronger effect = lower value
# How it was run: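 PEO1, PEO4 and PEO1/OlaR ovarian cancer cells, 600 per well, exposed 96 h at 37C to a dilution series. Viability read by CellTiter-Glo luminescence, normalized to DMSO and empty wells; activity summarized as Z-AUC.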
# [7] = qHTS assay to identify inhibitors of the type 1 interferon - major histocompatibility complex class I in skeletal muscle: Counter screen cell viability and HiBit confirmation (AID 1347412); details: iHSKM muscle cells + IFN-b, HiBiT or CellTiter-Glo, 24 h; for activity change, negative = inhibition: at 45.9 µM (top of the series); further: potency means the concentration at half of the fitted maximal effect; on activity change, negative = inhibition: on the % scale 0 is the no-effect control and ±100 the full control effect; on all read-outs here: nearly all actives have a fitted effect of over 60% in size
# How it was run: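 After 24 h with human IFN-beta (4 ng/ml) and compound titrations (top 46 uM final, 1:3, 12 points), HLA-B HiBit myoblasts were lysed for either Nano-Glo HiBiT luminescence or CellTiter Glo viability on paired plates.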
# [8] = qHTS to identify inhibitors of the type 1 interferon - major histocompatibility complex class I in skeletal muscle: primary screen against the NCATS Mechanism Interrogation Plate v5.0 (MIPE) Libary (AID 1347411); further: nearly all actives have a fitted effect of over 65% in size; further: potency means the concentration at half of the fitted maximal effect;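 on activity change, negative = inhibition: plate controls were vehicle for no effect and reference inhibitor for full effect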
# How it was run: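 Luminescence from CRISPR HiBit-tagged endogenous HLA-B in human myoblasts reported MHC class I level after 24 h of IFN-beta (4 ng/ml) plus compound. Compounds ran as 11-point 1:3 series, top 46 uM final.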
# [9] = P-glycoprotein substrates identified in KB-3-1 adenocarcinoma cell line, qHTS therapeutic library screen (AID 1346986); further: on the % scale 0 is the no-effect control and ±100 the full control effect; nearly all actives have a fitted effect of over 60% in size
# How it was run: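 Viability read by CellTiter-Glo after 72 h compound exposure in dose-response of KB-3-1 and KB-8-5-11 (P-gp-high) cells. Hits needed AC50 < 10 uM, >50% maximum response and curve class -1.1 to -2.4. Cherry-picks retested ± tariquidar, including pcDNA/MDR-19 HEK-293 pair.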
# [10] = molecular target: Catechol O-methyltransferase (Homo sapiens) (UniProt P21964); experiment: Confirmatory Screen for Target Class Profiling of Small Molecule Inhibitors of Methyltransferases (AID 1745852); details: MTase-Glo luminescence, SAH detection, recombinant enzyme; measured here: COMT max response; stronger effect = lower value; on activity change, negative = inhibition: on the % scale 0 is the no-effect control and ±100 the full control effect
# [11] = molecular target: Guanidinoacetate N-methyltransferase (Homo sapiens) (UniProt Q14353); experiment: as above; details: activity change, negative = inhibition: at 57.3 µM (top of the series) unless noted
# [12] = molecular target: Nicotinamide N-methyltransferase (Homo sapiens) (UniProt P40261); experiment: as above; details: MTase-Glo luminescence, SAH detection, recombinant enzyme; measured here: NNMT max response; stronger effect = lower value
# [13] = molecular target: Phenylethanolamine N-methyltransferase (Homo sapiens) (UniProt P11086); experiment: as above; details: MTase-Glo luminescence, SAH detection, recombinant enzyme; measured here: PNMT max response; stronger effect = lower value
# [14] = molecular target: Calcium and integrin-binding protein 1 (Homo sapiens) (UniProt Q99828); experiment: Primary qHTS for Identification of Calcium Integrin Binding Protein 1 (CIB1) Competitor (AID 1508620);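 further: GST tagged CIB1 binding a fluorescein labelled alphaIIb integrin peptide tracer; top concentration of the series differs between compounds; on the % scale 0 is the no-effect control and ±100 the full control effect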
# How it was run: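 CIB1-GST (1 uM final) and compound incubated 15 min at room temperature before adding FITC-alphaIIb peptide tracer (100 nM final). Competition for binding read by fluorescence polarization (ex 480, em 540) after another 15 min at room temperature.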
# [15] = measured here: PEO1 parental Z-AUC
# Sequence of Glutathione peroxidase 1 (Homo sapiens) (P07203 whole entry, looked up): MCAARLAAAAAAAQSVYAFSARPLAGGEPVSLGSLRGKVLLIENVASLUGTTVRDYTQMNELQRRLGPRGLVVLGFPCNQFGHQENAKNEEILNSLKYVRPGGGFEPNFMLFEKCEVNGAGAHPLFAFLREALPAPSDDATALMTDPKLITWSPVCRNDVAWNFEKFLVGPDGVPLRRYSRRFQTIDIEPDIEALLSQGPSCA
# Sequence of Calcium and integrin-binding protein 1 (Homo sapiens) (Q99828 whole entry, looked up): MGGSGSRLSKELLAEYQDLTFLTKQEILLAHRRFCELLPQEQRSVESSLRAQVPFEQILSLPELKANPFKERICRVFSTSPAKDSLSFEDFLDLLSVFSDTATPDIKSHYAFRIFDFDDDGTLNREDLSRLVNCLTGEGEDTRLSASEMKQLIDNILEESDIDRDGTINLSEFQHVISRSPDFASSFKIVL
# Sequence of Phospholipid hydroperoxide glutathione peroxidase GPX4 (Homo sapiens) (P36969 whole entry, looked up): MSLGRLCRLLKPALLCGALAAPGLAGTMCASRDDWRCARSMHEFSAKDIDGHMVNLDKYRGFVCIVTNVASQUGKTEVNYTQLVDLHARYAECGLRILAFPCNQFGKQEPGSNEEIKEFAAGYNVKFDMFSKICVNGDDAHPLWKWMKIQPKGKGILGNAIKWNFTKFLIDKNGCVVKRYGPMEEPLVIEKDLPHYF
# Sequence of Catechol O-methyltransferase (Homo sapiens) (P21964 whole entry, looked up): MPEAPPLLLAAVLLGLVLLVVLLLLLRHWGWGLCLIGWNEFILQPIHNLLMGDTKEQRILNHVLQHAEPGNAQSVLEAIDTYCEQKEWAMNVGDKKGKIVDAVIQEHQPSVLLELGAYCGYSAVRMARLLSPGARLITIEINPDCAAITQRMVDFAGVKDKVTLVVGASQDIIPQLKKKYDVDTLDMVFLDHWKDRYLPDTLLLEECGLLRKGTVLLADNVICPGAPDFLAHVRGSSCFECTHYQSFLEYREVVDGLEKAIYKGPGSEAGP
# Sequence of Nicotinamide N-methyltransferase (Homo sapiens) (P40261 whole entry, looked up): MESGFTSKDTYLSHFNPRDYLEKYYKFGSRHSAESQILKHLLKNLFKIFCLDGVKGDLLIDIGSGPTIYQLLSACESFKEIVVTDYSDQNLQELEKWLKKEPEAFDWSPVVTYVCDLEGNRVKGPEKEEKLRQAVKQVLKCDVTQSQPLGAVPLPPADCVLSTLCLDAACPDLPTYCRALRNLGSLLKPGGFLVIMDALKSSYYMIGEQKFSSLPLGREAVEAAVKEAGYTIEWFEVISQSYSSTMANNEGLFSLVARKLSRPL
# Sequence of Phenylethanolamine N-methyltransferase (Homo sapiens) (P11086 whole entry, looked up): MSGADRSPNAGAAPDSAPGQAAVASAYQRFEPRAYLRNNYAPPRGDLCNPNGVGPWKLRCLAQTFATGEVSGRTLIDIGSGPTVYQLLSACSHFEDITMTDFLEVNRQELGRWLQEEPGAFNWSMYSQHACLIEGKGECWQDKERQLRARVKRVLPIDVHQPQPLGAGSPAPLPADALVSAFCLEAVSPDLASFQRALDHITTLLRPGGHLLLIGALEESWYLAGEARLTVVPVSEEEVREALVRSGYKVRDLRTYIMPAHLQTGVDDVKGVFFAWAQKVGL
structure (smiles),measurement,setting,value
Nc1ncnc2c1nc(Cl)n2C1O[C@H](CO)[C@@H](O)[C@H]1O (stereo partly drawn),Potency,[1],1.84 µM (active)
same,Potency,[2],2.59 µM (active)
same,Potency,[3],1.84 µM (active)
O=C1NC(=O)/C(=C\c2ccc3nccc(-c4ccncc4)c3c2)S1,Potency,[1],1.46 µM (active)
same,Potency,[2],0.326 µM (active)
same,Potency,[3],0.366 µM (active)
Nc1ncnc(Nc2ccc(OCc3ccccc3)c(Cl)c2)c1/C=N/OCCN1CCOCC1,Potency,[1],16.4 µM (active)
same,Potency,[2],16.6 µM (active)
same,Potency,[3],8.33 µM (active)
same,Potency,[4],inactive
same,Potency,[5],inactive
same,Z-AUC,[6],-0.0964 (inactive)
same,Z-AUC,[6]; [15],0.0883
same,Z-AUC,[6]; measured here: PEO4 Z-AUC,-0.311
same,"activity change, negative = inhibition",[7]; HiBiT,-8.78% (inactive)
same,"activity change, negative = inhibition",[7]; Viability,12.2% (inactive)
Cc1nc(CNc2ncnc3ccc(-c4ccc5c(c4)OCO5)cc23)cs1,Potency,[1],inactive
O=C1NC(=O)/C(=C/c2ccc3nccc(-c4ccncc4)c3c2)S1,Potency,[1],3.66 µM (active)
same,Potency,[8],0.829 µM (active)
same,Potency,[2],920 nM (active) and 332 nM (active)
same,Potency,[4],inactive
same,Potency,[5],inactive
same,Potency,[6],1.95 µM (active)
same,Z-AUC,[6]; [15],-1.47
same,Z-AUC,[6]; measured here: PEO4 Z-AUC,-1.84
same,Potency,[7]; HiBiT,4.97 µM (active)
CSc1nc(N)cc(Oc2ccc(-c3nc(Nc4cccc(C(F)(F)F)c4)n[nH]3)cc2)n1,Potency,[1],5.8 µM (active)
same,Potency,[2],1.64 µM (active)
same,Potency,[3],1.3 µM (active)
O=C1NCCCc2c1oc1ccc(O)cc21,Potency,[1],inactive
COc1ccc2nc3ccc(OC)cc3c(SCCCN)c2c1,Potency,[1],inactive
same,Potency,[2],inactive
same,Potency,[3],inactive
CCc1c(C(=O)NNC(=O)[C@@H](O)c2cc(F)cc(F)c2)ccc(O)c1C,Potency,[1],inactive
same,Potency,[8],inactive
same,Potency,[2],inactive
same,Potency,[3],inactive
same,Potency,[4],inactive
same,Potency,[5],inactive
same,Z-AUC,[6],1.17 (inactive)
same,Z-AUC,[6]; [15],0.688
same,Z-AUC,[6]; measured here: PEO4 Z-AUC,1.04
CNc1ncc2cc(-c3cc(NC(=O)NCCC(C)(C)C)c(F)cc3C)c(C)nc2n1,Potency,[1],4.61 µM (active)
same,Potency,[8],inactive
same,Potency,[2],0.417 µM (active)
same,Potency,[3],0.59 µM (active)
same,Potency,[4],inactive
same,Potency,[5],inactive
CNS(=O)(=O)c1ccc2c(c1)/C(=C/c1[nH]c3c(c1CCCN1CCN(C)CC1)CCCC3)C(=O)N2,Potency,[1],inactive
same,Potency,[8],20.8 µM (active)
same,Potency,[2],inactive
same,Potency,[3],16.6 µM (active)
same,Potency,[4],inactive
same,Potency,[5],inactive
same,Z-AUC,[6],0.43 (inactive)
same,Z-AUC,[6]; [15],0.259
same,Z-AUC,[6]; measured here: PEO4 Z-AUC,-0.147
CC(C)n1cnc2c(NCc3cccc(C(F)(F)F)c3)ncnc21,Potency,[9],inactive
same,Potency,[4],inactive
Oc1cc(CNC(=S)/C=C/c2cc(O)c(O)c(Br)c2)cc(O)c1O,Potency,[1],7.31 µM (active)
same,Potency,[2],1.16 µM (active)
same,Potency,[3],1.03 µM (active)
same,activity,[10],-46.2%
same,"activity change, negative = inhibition",[11],-4.79%
same,activity,[12],-0.986%
same,activity,[13],-0.984%
CN(CCO)C1CCN(c2ccc(Nc3ncc4c5ccnc(F)c5n(C5CCCC5)c4n3)nc2)CC1,Potency,[1],11.2 µM (active)
same,Potency,[8],inactive
same,Potency,[2],0.574 µM (active)
same,Potency,[3],0.512 µM (active)
same,Potency,[4],inactive
same,Potency,[5],inactive
same,Z-AUC,[6],-1.43 (inactive)
same,Z-AUC,[6]; [15],-0.563
same,Z-AUC,[6]; measured here: PEO4 Z-AUC,-1
Cc1ccc2cc(-c3c(C)ccc(C(=O)c4c(-c5ccccc5)n(C)n(-c5ccccc5)c4=O)c3N)ccc2n1,Potency,[1],16.4 µM (active)
same,Potency,[8],inactive
same,Potency,[4],inactive
same,Z-AUC,[6],-0.557 (inactive)
same,Z-AUC,[6]; [15],-0.233
same,Z-AUC,[6]; measured here: PEO4 Z-AUC,-0.0214
O=C1CCCC2=C1C(c1ncccc1Br)N=C(Nc1nc3ccccc3o1)N2 (stereo not drawn),Potency,[1],inactive
same,outcome,[14],inactive
same,Potency,[4],inactive
Cc1ccc(NS(=O)(=O)c2cc3c(cc2N[C@@H](C)CO)NC(=O)CC3)cc1Cl,Potency,[1],inactive
same,outcome,[14],inactive
same,Potency,[4],inactive
C=CCN(/C=C1\C(=O)OC(COC)C2(C)C1=C(O)C(=O)C1=C2C(OC(C)=O)CC2(C)C(=O)CCC12)CC=C (stereo not drawn),Potency,[1],inactive
same,Potency,[2],9.2 µM (active)
same,Potency,[3],11.6 µM (active)
Oc1cccc(-c2nc(N3CCOCC3)c3sccc3n2)c1,Potency,[1],4.61 µM (active)
same,Potency,[2],1.3 µM (active)
same,Potency,[3],1.16 µM (active)
CC(C)n1nc(Cc2cccc3ccccc23)c2c(N)ncnc21,Potency,[1],18.4 µM (active)
same,outcome,[14],inactive
same,activity,[10],-11.5%
same,"activity change, negative = inhibition",[11],-6.43%
same,activity,[12],-28.9%
same,activity,[13],-57.3%
same,Potency,[4],inactive
CC(=O)Nc1ccc(C(=O)NC(C)(C)C)cc1,Potency,[1],inactive
same,Potency,[8],inactive
same,Potency,[2],inactive
same,Potency,[3],inactive
same,Potency,[4],inactive
same,Z-AUC,[6],1.04 (inactive)
same,Z-AUC,[6]; [15],0.805
same,Z-AUC,[6]; measured here: PEO4 Z-AUC,0.364
